Compound activity deposited in PubChem BioAssay by National Center for Advancing Translational Sciences (NCATS).
Cycloheximide cs – Cycloheximide Counterscreen for Small Molecule Inhibitors of Shiga Toxin; cell reporter, cycloheximide protein synthesis inhibition counterscreen; max response, %; 300,000 compounds, 12% hits; in the data active = max response mostly above about 13%, no sharp cut-off; inactive = mostly below about 14%; also: read at 38.3 µM for the half of the compounds with a filed dose
Shiga toxin inh – A qHTS for Small Molecule Inhibitors of Shiga Toxin | AID 2315, 2010 | 290,000 compounds, 9.2% hits | inhibition, % at 38.7 µM | Vero cells, Shiga toxin protein synthesis inhibition reporter; in the data active = inhibition mostly above about 28%, no sharp cut-off; inactive = mostly below about 43%
Lassa entry inh – qHTS for Inhibitors of binding or entry into cells for Lassa Virus; Lassa virus pseudotype entry inhibition, cell reporter; Potency, µM (highest dose often 37.9 µM), actives largely listed as inhibitors; 300,000 compounds, 1.2% hits; AID 540256, 2011; calls by dose curve; tested in HEK293 cells; also: nearly all actives have a fitted effect of over 50% in size
MARV entry inh – qHTS for inhibitors of binding or entry into cells for Marburg Virus | 300,000 compounds, 1.8% hits | Marburg virus pseudotyped entry inhibition, cell reporter | Potency, µM (highest dose often 37.8 µM), usual class: inhibitors; calls by dose curve; tested in HEK293 cells
Numbers stand for hits; - = inactive; ? = inconclusive; . = no result given; + = active, no number. The list is not random: actives were taken first. Their share in the collection is about 12%.

SMILES	Cycloheximide cs	Shiga toxin inh	Lassa entry inh	MARV entry inh
O=C(Cn1c(-c2cccs2)cc2cc(Cl)ccc21)N1CCCCC1	.	.	-	.
CCCc1cc(=O)c2c(O)ccc(OC)c2o1	-	-	-	-
Cn1c(SCC(=O)NCc2cccs2)nnc1-c1ccc(O)cc1	-	-	?	-
CSCC[C@H](NC(=O)[C@H](Cc1ccccc1)n1c(=O)[nH]c2ccccc2c1=O)C(=O)N1CCC(C(=O)O)CC1	-	-	.	.
COC(=O)CC(=O)CSc1nc2c(cc1C#N)CCC2	18	54	-	?
CC1=C(C)CC(C(=O)Nc2ccc3c(c2)OCO3)C(C(=O)O)C1 (centres undefined)	28	41	-	-
CNS(=O)(=O)c1cccc(C(=O)OCC(=O)Nc2ccc(-c3nc4ccc(C)cc4s3)cc2)c1	45	94	?	?
Cc1nn(-c2ccccc2)c(Cl)c1/C=C/C(=O)c1ccccc1	19.1	-	-	-
Cc1nc2cc(NC(=O)NCc3ccco3)ccc2o1	17	49	-	-
CC(=O)n1cc(C(C[N+](=O)[O-])SCCN)c2ccccc21 (centres undefined)	-	-	?	20.6µM
CC1(C)Cc2c(ccc3ccccc23)C(=O)N1	11.3	-	?	-
COc1ccc(C2(CNC(=O)/C=C/c3ccco3)CCCC2)cc1OC	-	-	-	-
CCOC(=O)c1sc(NC(=O)CSc2nccn2C)nc1C	35.4	112.1	-	-
Cc1snc(SCc2ccc(F)cc2)c1C#N	-	-	-	-
Cc1ccc(Nc2nc(N)nc(CSc3nccn3C)n2)c(C)c1	18	42	?	?
COc1ccccc1CN1CCN(Cc2nc(-c3ccccc3)no2)CC1	34.9	98.9	-	?
OCCNc1cnc2ccccc2n1	19	51	-	-
CCOC(=O)N1CCN(Cc2nc(-c3ccccc3)no2)CC1	-	61.6	-	?
Cc1ccc(C)c(-c2csc(-c3cccnc3)n2)c1	21.2	.	.	.
C=C(C)Cc1c(C)nc(-c2ccccc2)[nH]c1=O	18	38	-	-
COC(=O)c1cc(C(=O)OC)n2c(C)cc3ccccc3c12	.	.	.	-
CCc1ccc(CNC(=O)c2ccc(CS(=O)(=O)Cc3ccccc3C)o2)cc1	.	.	-	.
Cc1nn(-c2ccccc2)c2sc(C(=O)O)cc12	-	-	-	-
O=C(CN1CCN(Cc2ccccc2Cl)C1=O)NCc1ccccc1Cl	.	.	-	-
COc1ccc(C2=NN(CN3C(=O)C(=O)c4ccccc43)C(c3ccc(OC)cc3)C2)cc1 (centres undefined)	76	131	-	?
SMILES	Cycloheximide cs	Shiga toxin inh	Lassa entry inh	MARV entry inh
O=c1[nH]c(N/N=C\c2ccc3c(c2)OCO3)nc2ccccc12	53	54	?	-
CCOC(=O)c1c(C)[nH]c(C)c1C(=O)COC(=O)c1ccc(S(=O)(=O)N(CC)CC)cc1	-	-	?	-
O=C(NNC(=S)Nc1ccccc1C(F)(F)F)c1ccc(Br)o1	30	101	.	.
COc1ccc(N2CC(NC(=O)Cc3cccs3)CC2=O)cc1 (centres undefined)	.	.	-	.
Oc1c(Cl)cc(Cl)cc1C1=NNC(c2ccc(Cl)cc2)C1 (centres undefined)	30.8	73.2	-	?
Cc1c(C(=O)NCc2cccnc2)sc2nc(-c3ccc(F)cc3)cn12	30	45	.	.
COc1ccc(NC(=O)CSc2nccn2Cc2ccccc2)cc1	53.3	163.7	-	?
O=C(N/N=C/c1cc2c(cc1Br)OCO2)c1ccccn1	42.8	54.6	-	-
O=C(COc1ccccc1O)Nc1ccc(Cl)cc1	28	56	-	-
CCNC(=S)/N=C(\N)Nc1nc(C)c2cc(C)ccc2n1	42.8	87.5	.	?
Cc1nn(C)c(C(=O)NNC(=S)NC2CCCCC2)c1Br	45	61	.	.
CC1C2NC(=O)N(Cc3ccccc3)C1(C)Oc1ccccc12 (centres undefined)	-	-	.	.
O=[N+]([O-])c1cccc(Nc2c([N+](=O)[O-])ccc3nonc23)c1	-	-	-	-
CCOc1cc(S(=O)(=O)NCc2ccc(OC)cc2)c(OCC)cc1-n1cnnn1	-	-	-	?
COc1cc(NC(=O)Nc2nnc(N3CCCCCC3)s2)cc(OC)c1	.	.	-	-
O=C(Nc1ccccc1OC(F)F)c1ccc(S(=O)(=O)N2CCCC2)cc1	.	.	-	-
